# According to publication PMC11062922 (Nature Chemical Biology, 2023):
# Read-outs that look alike come from different tables or passages of the source.
# Experiments:
# Parameters in all cases: species or system human, MV4-11 + K-562 + COLO205 + SK-N-BE2 + OVCAR-8
# ATM = details: read-out: apparent Kd, n = 1
# CDK16 = details: read-out: apparent Kd, n = 1
# CDK17 = details: read-out: apparent Kd; compound concentrations:100 nM and 1000 nM (sheet 'Samples'); n = 1
# CDK2 = details: read-out: apparent Kd, n = 1
# CLK4 = details: read-out: apparent Kd, n = 1
# PAK4 = details: read-out: apparent Kd; compound concentrations:100 nM and 1000 nM (sheet 'Samples'); n = 1
# STK3 = details: read-out: apparent Kd; compound concentrations:100 nM and 1000 nM (sheet 'Samples'); n = 1
# STK4 = details: read-out: apparent Kd; compound concentrations:100 nM and 1000 nM (sheet 'Samples'); n = 1
# PIK3C3 = details: read-out: apparent Kd; compound concentrations:100 nM and 1000 nM (sheet 'Samples'); n = 1
# AKT3 = details: read-out: apparent Kd; compound concentrations: 100 nM and 1000 nM (sheet 'Samples'), CATDS: 8.6052459279118296E-2; n = 1
# CDK5 = details: read-out: apparent Kd; compound concentrations: 100 nM and 1000 nM (sheet 'Samples'), CATDS: 0.117408744054376; n = 1
# CDK6 = details: read-out: apparent Kd, compound concentrations: 100 nM and 1000 nM (sheet 'Samples'), n = 1
# CSNK2A1;CSNK2A3 = details: read-out: apparent Kd, compound concentrations: 100 nM and 1000 nM (sheet 'Samples'), n = 1
# CSNK2A2 = details: read-out: apparent Kd, compound concentrations: 100 nM and 1000 nM (sheet 'Samples'), n = 1
# FLT3 = details: read-out: apparent Kd; compound concentrations: 100 nM and 1000 nM (sheet 'Samples'), CATDS: 0.40008712572593402; n = 1
# MYLK3 = details: read-out: apparent Kd; compound concentrations: 100 nM and 1000 nM (sheet 'Samples'), CATDS: 8.3976923453049093E-2; n = 1
# CHEK1 = details: read-out: apparent Kd; compound concentrations:100 nM and 1000 nM (sheet 'Samples'); n = 1
# GRK6 = details: read-out: apparent Kd; compound concentrations:100 nM and 1000 nM (sheet 'Samples'); n = 1
# PDGFRB = details: read-out: apparent Kd; compound concentrations:100 nM and 1000 nM (sheet 'Samples'); n = 1
# RET = details: read-out: apparent Kd; compound concentrations:100 nM and 1000 nM (sheet 'Samples'); n = 1
# RPS6KA6 = details: read-out: apparent Kd; compound concentrations:100 nM and 1000 nM (sheet 'Samples'); n = 1
# FECH = details: read-out: apparent Kd, compound concentrations: 100 nM and 1000 nM (sheet 'Samples'), n = 1
# PIK3CA = details: read-out: apparent Kd, compound concentrations: 100 nM and 1000 nM (sheet 'Samples'), n = 1
# PLK1 = details: read-out: apparent Kd; compound concentrations: 100 nM and 1000 nM (sheet 'Samples'), CATDS: 0.15646266136602699; n = 1
# PRKACG = details: read-out: apparent Kd; compound concentrations: 100 nM and 1000 nM (sheet 'Samples'), CATDS: 0.152371623335085; n = 1
# AKT2 = details: read-out: apparent Kd, compound concentrations: 100 nM and 1000 nM (sheet 'Samples'), n = 1
# MAP3K6 = details: read-out: apparent Kd; compound concentrations: 100 nM and 1000 nM (sheet 'Samples'), CATDS: 0.18139897534285501; n = 1
# TESK1 = details: read-out: apparent Kd; compound concentrations: 100 nM and 1000 nM (sheet 'Samples'), CATDS: 0.16638994062749099; n = 1
# CSNK1D = details: read-out: apparent Kd; compound concentrations: 100 nM and 1000 nM (sheet 'Samples'), CATDS: 0.20295054988008099; n = 1
# DYNC1LI1 = details: read-out: apparent Kd; compound concentrations: 100 nM and 1000 nM (sheet 'Samples'), CATDS: 0.215188969129953; n = 1
# MAPK14 = details: read-out: apparent Kd; compound concentrations: 100 nM and 1000 nM (sheet 'Samples'), CATDS: 0.21262407645477699; n = 1
# NQO1 = details: read-out: apparent Kd; compound concentrations: 100 nM and 1000 nM (sheet 'Samples'), CATDS: 0.18936127019719301; n = 1
# BMPR2 = details: read-out: apparent Kd; compound concentrations: 100 nM and 1000 nM (sheet 'Samples'), CATDS: 6.92108143191002E-2; n = 1
# CDC7 = details: read-out: apparent Kd; compound concentrations: 100 nM and 1000 nM (sheet 'Samples'), CATDS: 7.2811960251287902E-2; n = 1
# CLK1 = details: read-out: apparent Kd; compound concentrations: 100 nM and 1000 nM (sheet 'Samples'), CATDS: 6.6251473023667004E-2; n = 1
# GAK = details: read-out: apparent Kd; compound concentrations: 100 nM and 1000 nM (sheet 'Samples'), CATDS: 0.232195819387676; n = 1
# JAK1 = details: read-out: apparent Kd; compound concentrations: 100 nM and 1000 nM (sheet 'Samples'), CATDS: 8.5496102279709801E-2; n = 1
# PI4KB = details: read-out: apparent Kd; compound concentrations: 100 nM and 1000 nM (sheet 'Samples'), CATDS: 0.18235028668709399; n = 1
# PIK3C2B = details: read-out: apparent Kd; compound concentrations: 100 nM and 1000 nM (sheet 'Samples'), CATDS: 7.7184460843741698E-2; n = 1
# RIOK2 = details: read-out: apparent Kd; compound concentrations: 100 nM and 1000 nM (sheet 'Samples'), CATDS: 5.9872886906535798E-2; n = 1
# TNIK = details: read-out: apparent Kd; compound concentrations: 100 nM and 1000 nM (sheet 'Samples'), CATDS: 7.3078421719639103E-2; n = 1
# AURKB = details: read-out: apparent Kd, compound concentrations: 100 nM and 1000 nM (sheet 'Samples'), n = 1
# FRK = details: read-out: apparent Kd; compound concentrations: 100 nM and 1000 nM (sheet 'Samples'), CATDS: 0.20541048122338901; n = 1
# HCK = details: read-out: apparent Kd; compound concentrations: 100 nM and 1000 nM (sheet 'Samples'), CATDS: 0.153376634791901; n = 1
# LCK = details: read-out: apparent Kd; compound concentrations: 100 nM and 1000 nM (sheet 'Samples'), CATDS: 0.126638477949608; n = 1
# LYN = details: read-out: apparent Kd; compound concentrations: 100 nM and 1000 nM (sheet 'Samples'), CATDS: 0.11348132537540701; n = 1
# MAP2K5 = details: read-out: apparent Kd; compound concentrations: 100 nM and 1000 nM (sheet 'Samples'), CATDS: 9.4476183920835705E-2; n = 1
# TNK2 = details: read-out: apparent Kd; compound concentrations: 100 nM and 1000 nM (sheet 'Samples'), CATDS: 0.38594497215225099; n = 1
# IKBKE = details: read-out: apparent Kd; compound concentrations:100 nM and 1000 nM (sheet 'Samples'); n = 1
# TBK1 = details: read-out: apparent Kd; compound concentrations:100 nM and 1000 nM (sheet 'Samples'); n = 1
# [1] = compound concentrations:100 nM and 1000 nM (sheet 'Samples')
structure (smiles),measurement,setting,value
COc1cc(F)c(F)cc1C(=O)c1cnc(NC2CCN(S(C)(=O)=O)CC2)nc1N [RO4595655-000],potency estimated from few doses,ATM; [1],157 nM
same,potency estimated from few doses,CDK16; [1],1510 nM
same,potency estimated from few doses,CDK17,1840 nM
same,potency estimated from few doses,CDK2; [1],1210 nM
same,potency estimated from few doses,CLK4; [1],1430 nM
same,potency estimated from few doses,PAK4,1340 nM
same,potency estimated from few doses,STK3,2300 nM
same,potency estimated from few doses,STK4,1690 nM
Cc1cn2c(=O)cc(N3CCOCC3)nc2n1Cc1cccc(Cl)c1Cl [GSK2334006A],potency estimated from few doses,ATM; [1],280 nM
same,potency estimated from few doses,PIK3C3,61.5 nM
NS(=O)(=O)c1ccc(Nc2cc(-c3ccc(O)c(F)c3)n[nH]2)cc1 [GW831091X],potency estimated from few doses,AKT3,1690 nM
same,potency estimated from few doses,"CDK16; compound concentrations: 100 nM and 1000 nM (sheet 'Samples'), CATDS: 8.8636413805305694E-2",1550 nM
same,potency estimated from few doses,"CDK2; compound concentrations: 100 nM and 1000 nM (sheet 'Samples'), CATDS: 0.14540297909740599",491 nM
same,potency estimated from few doses,CDK5,759 nM
same,potency estimated from few doses,CDK6; CATDS: 8.47728191524936E-2,1770 nM
same,potency estimated from few doses,CSNK2A1;CSNK2A3; CATDS: 0.11670425999811999,770 nM
same,potency estimated from few doses,CSNK2A2; CATDS: 0.126102528289014,652 nM
same,potency estimated from few doses,FLT3,99.2 nM
same,potency estimated from few doses,MYLK3,1830 nM
COc1cc(Nc2cnc(C#N)c(O[C@H](C)CN(C)C)n2)ncc1-c1cnn(C)c1 [CCT244747],potency estimated from few doses,ATM; [1],179 nM
same,potency estimated from few doses,CHEK1,39.7 nM
same,potency estimated from few doses,GRK6,1230 nM
same,potency estimated from few doses,PDGFRB,1490 nM
same,potency estimated from few doses,RET,112 nM
same,potency estimated from few doses,RPS6KA6,460 nM
COc1cccc(COc2cc(-n3cnc4ccccc43)sc2C(N)=O)c1 [GW804482X],potency estimated from few doses,"ATM; compound concentrations: 100 nM and 1000 nM (sheet 'Samples'), CATDS: 0.32091008376932201",210 nM
same,potency estimated from few doses,FECH; CATDS: 0.190744919400651,558 nM
same,potency estimated from few doses,PIK3CA; CATDS: 0.27121911823644002,277 nM
same,potency estimated from few doses,PLK1,938 nM
same,potency estimated from few doses,PRKACG,1020 nM
CC(C)(C)c1ccc(C(=O)Nc2cn3cc(-c4cccnc4)ccc3n2)cc1 [TPKI-58],potency estimated from few doses,AKT2; CATDS: 0.161552341020717,1950 nM
same,potency estimated from few doses,CDK6; CATDS: 0.161106478670141,1970 nM
same,potency estimated from few doses,MAP3K6,1390 nM
same,potency estimated from few doses,PIK3CA; CATDS: 0.92567597438095595,17.7 nM
same,potency estimated from few doses,TESK1,1790 nM
CSc1nccc(-c2c(-c3ccc(F)cc3)ncn2CCCN2CCOCC2)n1.Cl [SB-217146-A],potency estimated from few doses,AKT2; CATDS: 0.183770633421974,2140 nM
same,potency estimated from few doses,CSNK1D,1740 nM
same,potency estimated from few doses,DYNC1LI1,1560 nM
same,potency estimated from few doses,MAPK14,1590 nM
same,potency estimated from few doses,NQO1,2010 nM
COC(=O)c1ccc2c(c1)C(=Cc1cc(Br)c(O)c(Br)c1)C(=O)N2 [GW405841X],potency estimated from few doses,BMPR2,1220 nM
same,potency estimated from few doses,CDC7,1070 nM
same,potency estimated from few doses,CLK1,1380 nM
same,potency estimated from few doses,"CLK4; compound concentrations: 100 nM and 1000 nM (sheet 'Samples'), CATDS: 8.9206642022587504E-2",668 nM
same,potency estimated from few doses,CSNK2A1;CSNK2A3; CATDS: 8.9230390485803696E-2,667 nM
same,potency estimated from few doses,CSNK2A2; CATDS: 7.4198005881570203E-2,1020 nM
same,potency estimated from few doses,GAK,138 nM
same,potency estimated from few doses,JAK1,731 nM
same,potency estimated from few doses,PI4KB,194 nM
same,potency estimated from few doses,PIK3C2B,924 nM
same,potency estimated from few doses,RIOK2,1910 nM
same,potency estimated from few doses,TNIK,1060 nM
Cc1ccc(C(=O)Nc2ccc(Nc3ccnc4cc(-c5nccs5)ccc34)cc2O)cc1.Cl [GW494702A],potency estimated from few doses,AURKB; CATDS: 8.5065344981926597E-2,1430 nM
same,potency estimated from few doses,FECH; CATDS: 9.1141958763267306E-2,1090 nM
same,potency estimated from few doses,FRK,152 nM
same,potency estimated from few doses,HCK,267 nM
same,potency estimated from few doses,LCK,412 nM
same,potency estimated from few doses,LYN,547 nM
same,potency estimated from few doses,MAP2K5,956 nM
same,potency estimated from few doses,TNK2,55.9 nM
CC(C)(C)OC(=O)NC1CCCN(c2cc(-c3ccc4c(N)n[nH]c4c3)nc(N)n2)C1 (stereo not shown) [GSK2286096A],potency estimated from few doses,AURKB; CATDS: 0.30892280218859702,105 nM
same,potency estimated from few doses,IKBKE,78.7 nM
same,potency estimated from few doses,PIK3C3,978 nM
same,potency estimated from few doses,TBK1,129 nM
